PubChem BioAssay
Unmarked numbers belong to inactive results. The source made the active and inactive calls.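 How the source made its calls, unless noted: active means inhibition above 50%; inactive means the rest.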

test: antimalarial activity against Dd2 strain (AID 2302;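 active means growth inhibition above 50% at the single 2 µM test dose, taken to imply half-maximal potency below 2 µM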;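 further: 0% = DMSO untreated growth and 100% = chloroquine plus artemisinin killed control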); settings: P. falciparum Dd2 in RBCs, LDH growth readout, 72 h; at 2 µM; hits give high values

Row | SMILES | growth inhibition
1 | O=c1cc(NCCCNCc2csc(Br)c2Sc2ccc(Cl)cc2)[nH]c2ccccc12 | 83% (active)
2 | CS(=O)(=O)Cc1ccc(Nc2nccc(NC3CCN(c4nccc(C(F)(F)F)n4)CC3)n2)cc1 | 23%
3 | CCOc1cc2c(cc1OCC)C(c1ccc(O)c(Cl)c1)NCC2 (stereo unspecified) | 98% (active)
4 | COc1cc(CN2CCC(C(=O)Nc3ccc(-c4cccc(C)c4)cc3)CC2)ccc1O | 85% (active)
5 | CCCCCCn1c(Sc2ccc(C#N)c([N+](=O)[O-])c2)nnc1-c1ccc(N(C)C)cc1 | 25%
6 | Cc1ccc(NC(=O)c2ccc(N3CCN(c4ccncc4)CC3)cc2)cc1F | 79% (active)
7 | Cc1cccc2[nH]c(-c3cccc(-c4ccc(CNCc5cccc(N)c5)cc4)c3)nc12 | 93% (active)
8 | O=C1OC2(CN1CC1CCN(Cc3ccc(O)c(Cl)c3)CC1)c1ccccc1-c1ccccc12 | 96% (active)
9 | CCCN(Cc1nnc(-c2cccs2)o1)C(=O)CSc1nnnn1-c1ccc(C)c(C)c1 | 80% (active)
10 | CCN1C(=O)N(CCC(C)C)C2(CCN(Cc3ccc(OC)cc3O)CC2)C1=O | 77% (active)
11 | COc1ccc2c(NN=Cc3cccc([N+](=O)[O-])c3)cc(C)nc2c1 | 97% (active)
12 | Cn1cncc1C(=O)Nc1cccc(-c2cccc(-c3nc4ccc(C(F)(F)F)cc4[nH]3)c2)c1 | 99% (active)
13 | N#Cc1ccc(-c2ccc(OCC(O)CN3CCCN(C(=O)C(c4ccc5c(c4)OCO5)N4CCN(C/C=C/c5ccccc5)CC4)CC3)cc2)cc1 (stereo unspecified) | 77% (active)
14 | COC(=O)c1ccc2nc(-c3ccc(/C=C/C(=O)NC4CCN(Cc5ccccc5)CC4)cc3)[nH]c2c1 | 88% (active)
15 | CC(=O)Nc1nnc(SCc2c(C)cc(C(C)(C)C)cc2C)s1 | 91% (active)
16 | O=C(Cc1ccccc1)NC(CCN1CCC(N(C2CC2)S(=O)(=O)c2cccc(C(F)(F)F)c2)CC1)c1ccc(Cl)c(Cl)c1 (stereo unspecified) | 27%
17 | CN(C)c1ccc(-c2csc(C(=O)NC3CCN(CCC(C)(C)C)C3)c2)cc1 (stereo unspecified) | 36%
18 | Cc1ccc(CNC(=O)[C@H](Cc2ccccc2)Nc2cc(C)nc(Nc3ccccc3)n2)cc1 | 91% (active)
19 | CCOC(=O)c1cccc(N/C(N)=N/c2nc(C)cc(NCCc3ccccc3)n2)c1 | 72% (active)
20 | Cc1cccc2[nH]c(-c3ccc(-c4ccc(NC(=O)NCc5ccccc5)cc4)s3)nc12 | 8%
21 | COc1cccc(NC(=O)Nc2ccc(C)c(-c3ccc(C(=O)Nc4ccncc4)cc3)c2)c1 | 64% (active)
22 | Cc1ccc(O)c(-c2cc(C(=O)Nc3ccc(S(=O)(=O)N4CCCC(C)C4)cc3)[nH]n2)c1 (stereo unspecified) | 97% (active)
23 | CN(C)CCOC(=O)C1(O)CCC2CC1C2(C)C (stereo unspecified) | -5%
24 | COc1ccc(C=C2SC(=O)NC2=Nc2ccccc2)c(OC)c1 | 89% (active)
25 | O=C(Nc1cccc(-c2cccc(-c3nc4ccc(C(F)(F)F)cc4[nH]3)c2)c1)c1ccoc1 | 61% (active)
26 | Cc1ccc(Sc2ccc(NC(=O)CN3CCN(C(=O)c4ccco4)CC3)cc2)cc1C | 84% (active)

test: human hepatoma cell viability loss – ATP luminescence, cytotoxicity control for P. falciparum antimalarial project, primary screen (AID 2303); settings: HepG2 viability, 24-48 h, at 10 µM, hits give high values;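 further: 0% = DMSO wells and 100% = digitonin-killed cells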

Row | SMILES | inhibition
27 | O=C(N[C@@H](Cc1ccccc1)C(=O)NC1CCCCC1)c1ccc(O)c(-c2ccc(Cl)c(Cl)c2)c1 | -5%
28 | O=[N+]([O-])c1ccc2nc(Nc3cccc(C(F)(F)F)c3)c(Nc3cccc(C(F)(F)F)c3)nc2c1 | -2%
29 | C[C@H](Cc1ccc(CCc2ccc(C[C@@H](C)NC[C@H](O)c3cccc(Cl)c3)cc2)cc1)NC[C@H](O)c1cccc(Cl)c1 | 100% (active)
30 | COc1ccc2nccc([C@@H](O)CN3CCC(NCc4cc5ccccc5[nH]4)CC3)c2n1 | 17%
31 | C=CCc1cccc(OC)c1OCCCON1C(N)=NC(N)=NC1(C)C | 58% (active)
32 | Cc1ccc2nc(-c3ccc(C=CC(=O)NC4CCN(Cc5ccccc5)CC4)cc3)[nH]c2c1 | 9%
33 | CCOc1c(OC)ccc2c1CCN(CCN1CCC(CNC(=O)c3ccc(-c4ccc(C#N)cc4)cc3)CC1)C2 | 45%
34 | Nc1ncc(-c2ccc(F)cc2)c2ccc(-c3cccc(F)c3)cc12 | 34%
35 | O=C(NCc1ccc(F)cc1)c1cc(Br)cc(N2CCN(c3ccncc3)CC2)c1 | 36%
36 | O=C(Nc1ccc(Cl)c(Cl)c1)N[C@H]1CCN(CCCCCNC(=O)[C@@H]2C[C@H]2c2ccc(Cl)c(Cl)c2)C1 | 42%
37 | CCOC(=O)c1ccc(COc2ccc(C)nc2)cc1 | 14%
38 | CC(=O)Oc1cc(C(=O)Nc2ccc(Cl)cc2)cc2ccccc12 | 16%
39 | O=C(NC1CCN(c2ccnc3cc(Cl)ccc23)C1)c1ccccc1F (stereo unspecified) | 8%
40 | COc1cccc2cc(C(=O)N[C@@H](CC(C)C)C(=O)N[C@H](/C=N/N3CCCC3=O)Cc3ccccc3)oc12 | 5%
41 | O=c1cc(NCCCNCc2csc(Br)c2Sc2ccc(Cl)cc2)[nH]c2ccccc12 | 5%
42 | CS(=O)(=O)Cc1ccc(Nc2nccc(NC3CCN(c4nccc(C(F)(F)F)n4)CC3)n2)cc1 | 34%
43 | CCOc1cc2c(cc1OCC)C(c1ccc(O)c(Cl)c1)NCC2 (stereo unspecified) | 6%
44 | COc1cc(CN2CCC(C(=O)Nc3ccc(-c4cccc(C)c4)cc3)CC2)ccc1O | 25%
45 | CCCCCCn1c(Sc2ccc(C#N)c([N+](=O)[O-])c2)nnc1-c1ccc(N(C)C)cc1 | -1%
46 | Cc1ccc(NC(=O)c2ccc(N3CCN(c4ccncc4)CC3)cc2)cc1F | 47%

Row | SMILES | inhibition
47 | Cc1cccc2[nH]c(-c3cccc(-c4ccc(CNCc5cccc(N)c5)cc4)c3)nc12 | 19%
48 | O=C1OC2(CN1CC1CCN(Cc3ccc(O)c(Cl)c3)CC1)c1ccccc1-c1ccccc12 | 32%
49 | CCCN(Cc1nnc(-c2cccs2)o1)C(=O)CSc1nnnn1-c1ccc(C)c(C)c1 | -7%
50 | CCN1C(=O)N(CCC(C)C)C2(CCN(Cc3ccc(OC)cc3O)CC2)C1=O | 13%
51 | COc1ccc2c(NN=Cc3cccc([N+](=O)[O-])c3)cc(C)nc2c1 | 18%
52 | Cn1cncc1C(=O)Nc1cccc(-c2cccc(-c3nc4ccc(C(F)(F)F)cc4[nH]3)c2)c1 | 38%
53 | N#Cc1ccc(-c2ccc(OCC(O)CN3CCCN(C(=O)C(c4ccc5c(c4)OCO5)N4CCN(C/C=C/c5ccccc5)CC4)CC3)cc2)cc1 (stereo unspecified) | 25%
54 | COC(=O)c1ccc2nc(-c3ccc(/C=C/C(=O)NC4CCN(Cc5ccccc5)CC4)cc3)[nH]c2c1 | 12%
55 | CC(=O)Nc1nnc(SCc2c(C)cc(C(C)(C)C)cc2C)s1 | 3%
56 | O=C(Cc1ccccc1)NC(CCN1CCC(N(C2CC2)S(=O)(=O)c2cccc(C(F)(F)F)c2)CC1)c1ccc(Cl)c(Cl)c1 (stereo unspecified) | 19%
57 | CN(C)c1ccc(-c2csc(C(=O)NC3CCN(CCC(C)(C)C)C3)c2)cc1 (stereo unspecified) | 20%
58 | Cc1ccc(CNC(=O)[C@H](Cc2ccccc2)Nc2cc(C)nc(Nc3ccccc3)n2)cc1 | 16%
59 | CCOC(=O)c1cccc(N/C(N)=N/c2nc(C)cc(NCCc3ccccc3)n2)c1 | 21%
60 | Cc1cccc2[nH]c(-c3ccc(-c4ccc(NC(=O)NCc5ccccc5)cc4)s3)nc12 | 79% (active)
61 | COc1cccc(NC(=O)Nc2ccc(C)c(-c3ccc(C(=O)Nc4ccncc4)cc3)c2)c1 | 45%
62 | Cc1ccc(O)c(-c2cc(C(=O)Nc3ccc(S(=O)(=O)N4CCCC(C)C4)cc3)[nH]n2)c1 (stereo unspecified) | 27%
63 | CN(C)CCOC(=O)C1(O)CCC2CC1C2(C)C (stereo unspecified) | 10%
64 | COc1ccc(C=C2SC(=O)NC2=Nc2ccccc2)c(OC)c1 | 51% (active)
65 | O=C(Nc1cccc(-c2cccc(-c3nc4ccc(C(F)(F)F)cc4[nH]3)c2)c1)c1ccoc1 | 32%
66 | Cc1ccc(Sc2ccc(NC(=O)CN3CCN(C(=O)c4ccco4)CC3)cc2)cc1C | 14%
